According to PubChem BioAssay AID1159580 (chemical genetic matrix, 2015):
In all, about 5,500 compounds went through this assay and about 2,000 (36%) were called active. Not shown: some 18% with an inconclusive outcome. Cut-off read from the data, not from the text of the source: active = normalized growth mostly below about 0.91 (no sharp cut-off); inconclusive = no clear call, values can overlap the other calls; inactive = mostly above about 0.92. This is one part of the list.

Assay: chemical genetic growth profiling, strain panel (AID 1159580);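 note: tested at 20 µM; growth read once vehicle control cultures reached saturation at 30 °C; 1 = growth at the plate median or of vehicle wells; lower values mean less growth of the strain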
Settings: growth OD

Measured: normalized growth

Cc1cc(O)cc(C)c1Cl
active: S. cerevisiae deletion strains, locus YKR001C, strain vps1, active compounds read low 0.846 | S. cerevisiae deletion strains, locus YLL001W, strain dnm1, active compounds read low 0.875 | S. cerevisiae deletion strains, locus YLL026W, active compounds read low 0.915 | S. cerevisiae deletion strains, locus YLR221C, strain rsa3, active compounds read low 0.856 | S. cerevisiae deletion strains, locus YLR262C, strain YPT6 (second series), active compounds read low 0.403 | S. cerevisiae deletion strains, locus YLR320W, strain mms22, active compounds read low 0.815 | S. cerevisiae deletion strains, locus YLR370C, strain arc18, active compounds read low 0.902 | S. cerevisiae deletion strains, locus YMR058W, strain fet3, active compounds read low 0.871 | S. cerevisiae deletion strains, locus YMR231W, strain pep5, active compounds read low 0.754 | S. cerevisiae deletion strains, locus YNL071W, strain lat1, active compounds read low 0.821 | S. cerevisiae deletion strains, locus YNL248C, strain rpa49, active compounds read low 0.835 | S. cerevisiae deletion strains, locus YOR070C, strain gyp1, active compounds read low 0.906 | S. cerevisiae deletion strains, locus YOR106W, strain vam3, active compounds read low 0.817 | S. cerevisiae deletion strains, locus YOR270C, strain vph1, active compounds read low 0.674 | S. cerevisiae deletion strains, locus YPL051W, strain arl3, active compounds read low 0.715 | S. cerevisiae deletion strains, locus YPL078C, strain atp4, active compounds read low 0.838
inactive: S. cerevisiae deletion strains, locus YKL009W, strain mrt4, active compounds read low 0.931 | S. cerevisiae deletion strains, locus YKL068W, active compounds read low 1 | S. cerevisiae deletion strains, locus YKL085W, strain MDH1 (second series), active compounds read low 0.971 | S. cerevisiae deletion strains, locus YKL085W, strain MDH1, active compounds read low 0.971 | S. cerevisiae deletion strains, locus YKL160W, strain elf1, active compounds read low 0.915 | S. cerevisiae deletion strains, locus YKL190W, strain CNB1, active compounds read low 1 | S. cerevisiae deletion strains, locus YKR026C, strain gcn3, active compounds read low 0.952 | S. cerevisiae deletion strains, locus YKR091W, strain srl3, active compounds read low 0.958 | S. cerevisiae deletion strains, locus YLL041C, strain sdh2, active compounds read low 0.957 | S. cerevisiae deletion strains, locus YLR027C, strain aat2, active compounds read low 0.941 | S. cerevisiae deletion strains, locus YLR039C, strain RIC1, active compounds read low 0.765 | S. cerevisiae deletion strains, locus YLR058C, strain SHM2, active compounds read low 1 | S. cerevisiae deletion strains, locus YLR102C, strain apc9, active compounds read low 1 | S. cerevisiae deletion strains, locus YLR113W, strain HOG1, active compounds read low 0.944 | S. cerevisiae deletion strains, locus YLR258W, strain gsy2, active compounds read low 0.924 | S. cerevisiae deletion strains, locus YLR262C, strain YPT6, active compounds read low 0.736 | S. cerevisiae deletion strains, locus YLR268W, strain sec22, active compounds read low 1.01 | S. cerevisiae deletion strains, locus YLR330W, strain CHS5, active compounds read low 0.994 | S. cerevisiae deletion strains, locus YLR342W, strain FKS1 (second series), active compounds read low 0.982 | S. cerevisiae deletion strains, locus YLR342W, strain FKS1, active compounds read low 0.935 | S. cerevisiae deletion strains, locus YLR357W, strain rsc2, active compounds read low 1.1 | S. cerevisiae deletion strains, locus YLR371W, strain rom2, active compounds read low 0.997 | S. cerevisiae deletion strains, locus YLR384C, strain iki3, active compounds read low 0.992 | S. cerevisiae deletion strains, locus YLR418C, strain cdc73, active compounds read low 1 | S. cerevisiae deletion strains, locus YML016C, strain PPZ1, active compounds read low 0.992 | S. cerevisiae deletion strains, locus YML032C, strain rad52, active compounds read low 0.957 | S. cerevisiae deletion strains, locus YML120C, strain ndi1, active compounds read low 0.917 | S. cerevisiae deletion strains, locus YML124C, strain tub3, active compounds read low 0.996 | S. cerevisiae deletion strains, locus YMR078C, strain ctf18, active compounds read low 0.994 | S. cerevisiae deletion strains, locus YMR125W, strain sto1, active compounds read low 1.04 | S. cerevisiae deletion strains, locus YMR129W, active compounds read low 0.966 | S. cerevisiae deletion strains, locus YMR205C, strain PFK2, active compounds read low 0.898 | S. cerevisiae deletion strains, locus YMR223W, strain ubp8, active compounds read low 1.02 | S. cerevisiae deletion strains, locus YMR307W, strain GAS1, active compounds read low 0.904 | S. cerevisiae deletion strains, locus YNL067W, strain RPL9B, active compounds read low 0.972 | S. cerevisiae deletion strains, locus YNL153C, strain GIM3, active compounds read low 1.02 | S. cerevisiae deletion strains, locus YNL183C, strain NPR1, active compounds read low 0.88 | S. cerevisiae deletion strains, locus YNL209W, strain ssb2, active compounds read low 0.929 | S. cerevisiae deletion strains, locus YNL233W, strain BNI4, active compounds read low 0.992 | S. cerevisiae deletion strains, locus YNL250W, strain rad50, active compounds read low 0.992 | S. cerevisiae deletion strains, locus YNL271C, strain bni1, active compounds read low 1 | S. cerevisiae deletion strains, locus YNL298W, strain CLA4, active compounds read low 0.913 | S. cerevisiae deletion strains, locus YNL307C, strain MCK1, active compounds read low 0.995 | S. cerevisiae deletion strains, locus YNL322C, strain KRE1 (second series), active compounds read low 0.961 | S. cerevisiae deletion strains, locus YNR049C, strain mso1, active compounds read low 0.97 | S. cerevisiae deletion strains, locus YNR052C, strain pop2, active compounds read low 1.01 | S. cerevisiae deletion strains, locus YOL006C, strain TOP1, active compounds read low 0.979 | S. cerevisiae deletion strains, locus YOL012C, strain htz1 1.64 | S. cerevisiae deletion strains, locus YOL147C, strain pex11, active compounds read low 0.997 | S. cerevisiae deletion strains, locus YOR001W, strain rrp6, active compounds read low 0.892 | S. cerevisiae deletion strains, locus YOR061W, strain CKA2, active compounds read low 0.993 | S. cerevisiae deletion strains, locus YOR069W, strain VPS5, active compounds read low 1 | S. cerevisiae deletion strains, locus YOR080W, strain dia2, active compounds read low 1.02 | S. cerevisiae deletion strains, locus YOR083W, strain WHI5, active compounds read low 0.899 | S. cerevisiae deletion strains, locus YOR136W, strain idh2, active compounds read low 0.998 | S. cerevisiae deletion strains, locus YOR144C, strain elg1, active compounds read low 1 | S. cerevisiae deletion strains, locus YOR184W, strain ser1, active compounds read low 0.958 | S. cerevisiae deletion strains, locus YOR231W, strain MKK1, active compounds read low 0.946 | S. cerevisiae deletion strains, locus YOR265W, strain rbl2, active compounds read low 0.945 | S. cerevisiae deletion strains, locus YOR290C, strain snf2, active compounds read low 0.908 | S. cerevisiae deletion strains, locus YOR316C, strain cot1, active compounds read low 0.993 | S. cerevisiae deletion strains, locus YPL055C, strain LGE1, active compounds read low 0.947 | S. cerevisiae deletion strains, locus YPL106C, strain sse1, active compounds read low 1.1 | S. cerevisiae deletion strains, locus YPL240C, strain hsp82, active compounds read low 0.951 | S. cerevisiae deletion strains, locus YPL241C, strain CIN2, active compounds read low 0.999 | S. cerevisiae deletion strains, locus YPL256C, strain CLN2, active compounds read low 0.92 | S. cerevisiae deletion strains, locus YPR119W, strain clb2, active compounds read low 0.997 | S. cerevisiae deletion strains, locus YPR141C, strain kar3, active compounds read low 0.999 | S. cerevisiae deletion strains, locus YPR163C, strain tif3, active compounds read low 1.01 | S. cerevisiae deletion strains, locus YPR167C, strain met16, active compounds read low 0.99 | S. cerevisiae deletion strains, strain wtn01, active compounds read low 0.96 | S. cerevisiae strains, strain wild type, active compounds read low 0.998
